Source: PubChem BioAssay AID1117267 (The Scripps Research Institute Molecular Screening Center, 2014)
The campaign covered roughly 92,000 compounds. About 1,200 (1.3%) were called active.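 Rule for the calls: active = activation above the mean of all tested compounds plus 3 SD (cut at about 9.5% in these data); inactive = the rest.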 For the sample, actives were picked, then their nearest neighbours and some compounds at random.

assay: compounds raising TTR promoter-driven luciferase – cell-based, luminescence, SH-SY5Y, TTR promoter Gaussia luciferase, primary screen (AID 1117267); details: at 16.7 µM, stronger effect = higher value, 100% = recombinant luciferase protein wells;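 note: cells exposed to compounds for one day before reading; 0% = median of all test compound wells on the plate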

Row | SMILES | activation
1 | CC(Oc1cccc(Cl)c1)C(=O)NC1CC(C)(C)NC(C)(C)C1 (stereo not drawn) | -0.86% (inactive)
2 | N#Cc1ccc(/C=C2\CCn3c2nc2cc(C(=O)O)ccc2c3=O)cc1 | -0.49% (inactive)
3 | O=C(Cc1ccccc1)Nc1cccc(NC(=O)c2ccccc2)c1 | -1.17% (inactive)
4 | O=c1c2c3c(sc2n(CCN2CCCC2)c(=O)n1Cc1ccccc1)CCCCC3 | 1.57% (inactive)
5 | CCOc1ccc(C(=O)NCC(=O)N2CCN(c3ccc(C(F)(F)F)cn3)CC2)cc1 | 0.73% (inactive)
6 | COc1cc(NS(=O)(=O)c2ccc(NC(=O)CN3C(=O)c4ccccc4C3=O)cc2)ncn1 | 0.85% (inactive)
7 | COc1ccc(-c2ccc(Nc3ccc(S(=O)(=O)N4CCCC4)cc3)nn2)cc1OC | -5.27% (inactive)
8 | COC(=O)c1sc(N)c(C(=O)OC)c1COC(=O)CNS(=O)(=O)c1ccc(C)cc1 | -1.81% (inactive)
9 | O=C(N=C1SC2CS(=O)(=O)CC2N1Cc1ccccc1)c1ccccc1 (stereo not drawn) | 1.31% (inactive)
10 | CSCCC(NC(N)=O)C(=O)N(C)CC(=O)Nc1ccc(C)cc1 (stereo not drawn) | 22.6% (active)
11 | Cn1c2ccccc2c(=O)c2c(=O)n(Cc3ccco3)c(COc3ccccc3)nc21 | -1.02% (inactive)
12 | O=C(COC(=O)c1ccc2ncsc2c1)Nc1ccc(Cl)cc1 | 1.52% (inactive)
13 | C/C(CC(=O)Nc1ccc(Cl)cc1)=N\NC(=O)C(=O)NCCO | -1.14% (inactive)
14 | Cn1cc(CN2CCC(C(O)CCc3ccccc3)CC2)c(-c2ccccc2F)n1 (stereo not drawn) | -1.93% (inactive)
15 | CCCNC(=O)C(=O)Nc1cc2c3c(c1)CCC(=O)N3CCC2 | 0.51% (inactive)
16 | O=C(NNC(=O)c1cc(S(=O)(=O)N2CCCCC2)ccc1Cl)c1ccccc1O | 11.9% (active)
17 | CCOc1ncccc1C(=O)N(C)CC(=O)Nc1ccc(F)cc1 | 4.43% (inactive)
18 | O=C(CCC(=O)c1cccs1)NCc1ccccc1 | 9.7% (active)
19 | CCOCCn1c(-c2ccccc2)nc2ccccc21 | 0.16% (inactive)
20 | COC(=O)COc1ccc2oc(=O)cc(C)c2c1 | -3.29% (inactive)
21 | C=CCOc1ccc(/C=C2\SC(=S)N(CCC(=O)O)C2=O)cc1 | 0.39% (inactive)

Row | SMILES | activation
22 | COC(=O)[C@]12C[C@H](CC(=O)NCc3cccc4ccccc34)C(=O)N(CCc3ccc(OC)c(OC)c3)C1=C[C@H](C1CCCC1)O[C@@H]2C | -1.86% (inactive)
23 | CCOc1ccc(-c2cc(C(=O)N/N=C/c3ccc(O)cc3)c3ccccc3n2)cc1 | -0.07% (inactive)
24 | COc1ccc(CCNC(=O)COc2ccc3c(c2)OCO3)cc1 | -1.39% (inactive)
25 | O=S(=O)(NCc1ccccc1Br)c1ccccc1Br | 14% (active)
26 | C(#CCN1CCOCC1)CCCN1CCOCC1 | 0.16% (inactive)
27 | Cc1nc(Cl)cc(N/N=C/c2ccccc2)n1 | -2.14% (inactive)
28 | Cc1cc(C)c2nc3nc(C)cc(C)c3c(N)c2c1 | 13.6% (active)
29 | c1ccc(-c2c[nH]c(-c3ccccc3)c2)cc1 | -1.9% (inactive)
30 | COc1ccc(C(C)NC(=O)C23CC4CC(CC(C4)C2)C3)cc1 (stereo not drawn) | 0.59% (inactive)
31 | O=C(Nc1nncs1)c1cccc(S(=O)(=O)N2CCCCC2)c1 | 0.77% (inactive)
32 | Brc1ccc(/C=N/N2CCN(C3c4ccccc4-c4ccccc43)CC2)s1 | 19.4% (active)
33 | Cc1ccc(Sc2cc(C(=O)c3ccccc3C(=O)O)ccc2[N+](=O)[O-])cc1 | 1.71% (inactive)
34 | CCN(C(=O)COC(=O)c1ccccc1O)c1cccc2ccccc12 | -1.17% (inactive)
35 | CC1Cc2ccccc2N1S(=O)(=O)c1cccc(C(=O)OCC(=O)N2CCOCC2)c1 (stereo not drawn) | 2.01% (inactive)
36 | Cc1cc(C)c(C#N)c(SCc2ccccc2C(=O)O)n1 | 5.37% (inactive)
37 | Cc1nnc(SCC(=O)NNC(=O)c2ccc(Cl)cc2)n1CC1CCCO1 (stereo not drawn) | -0.27% (inactive)
38 | Cc1nc(Nc2ccc3c(c2)OCCO3)c2nnn(Cc3ccccc3Cl)c2n1 | 11.8% (active)
39 | O=C(NCc1ccc(Cl)cc1)C1CCN(S(=O)(=O)c2cccs2)CC1 | -1.39% (inactive)
40 | Cc1ccc(NC(=S)NCc2ccccc2Cl)c(C)c1 | 0.72% (inactive)
41 | CCSc1nc(O)c(C(c2cccc(OC)c2)c2c(O)nc(SCC)[nH]c2=O)c(=O)[nH]1 | 1.15% (inactive)
42 | Cc1ccc(C(=O)COC(=O)CCCC(=O)NC2CCCCC2)cc1[N+](=O)[O-] | -0.69% (inactive)

Row | SMILES | activation
43 | CCOc1ccccc1NC(=O)COc1ccc(S(=O)(=O)N2CCCC2)cc1 | 15.6% (active)
44 | O=C(Nc1cc(Cl)cc(Cl)c1)OCCN1CCCC12CCC(c1ccccc1)CC2 (stereo not drawn) | 1.93% (inactive)
45 | CC1CN(C(=S)Nc2ccc(Br)cc2Cl)CC(C)O1 (stereo not drawn) | -0.06% (inactive)
46 | COc1ccc(-c2cc(C(=O)N/N=C/c3cccnc3)c3ccccc3n2)c(OC)c1 | -1.67% (inactive)
47 | O=C(C1=C(O)C(=O)N(CCOCCO)C1c1ccccn1)c1cccs1 (stereo not drawn) | -0.44% (inactive)
48 | O=C(O)C1OC(C(=O)O)C2C1C(F)(F)C2(F)F (stereo not drawn) | 15.5% (active)
49 | CSc1sc(C(=O)NNC(=O)c2ccc(Cl)cc2)c2c1C=CCC2 | -0.42% (inactive)
50 | Cn1cc(CN2CCCC(CO)C2)c(-c2ccc(Oc3ccccc3)cc2)n1 (stereo not drawn) | 11.1% (active)
51 | Cc1ccc(NC(=O)CC(=O)Nc2ccc(C)cc2)cc1 | 5.18% (inactive)
52 | CCCCN(CC)C(=O)C1CCCN(S(=O)(=O)c2cccc3nsnc23)C1 (stereo not drawn) | -1.18% (inactive)
53 | CCCCCc1ccc(-c2cn(Cc3ccc4ccccc4c3)nn2)cc1 | 10.7% (active)
54 | COc1ccc(N(C)C(=O)C2CCN(S(=O)(=O)c3cccc4nsnc34)CC2)cc1 | -0.63% (inactive)
55 | N#Cc1cccc(CN2CCC(=O)N(CCO)CC2)c1 | 14.7% (active)
56 | COc1cc(C(C)=O)ccc1OC(C)C(=O)Nc1ccc(S(=O)(=O)N2CCCC2)cc1 (stereo not drawn) | 10% (active)
57 | COc1ccccc1/C=N/Nc1nc(C)c(C(C)=O)s1 | 0.48% (inactive)
58 | CC(=O)NC1(c2ccc(F)cc2)CCN(C(=O)c2c(F)cccc2F)CC1 | 0.91% (inactive)
59 | COc1cc(NS(=O)(=O)c2ccc(NC(=O)c3ccc([N+](=O)[O-])cc3)cc2)ncn1 | -0.02% (inactive)
60 | O=C1CN(C(=O)COc2c(Cl)cccc2Cl)c2ccccc2N1 | -1.21% (inactive)
61 | COc1ccc(-c2nn(-c3ccccc3)cc2/C=C\C(=O)N2CCOCC2)cc1[N+](=O)[O-] | -1.35% (inactive)
62 | C#CCOCCOCCOCCNc1nc(N2CCOCC2)nc(N2CCN(C(=O)[C@H](Cc3ccc(O)cc3)n3cc(CCO)nn3)CC2)n1 | -0.17% (inactive)
63 | Cc1ccc(SCC(=O)c2sc(-c3ccccc3)nc2C)cc1 | 4.57% (inactive)
